Screens (PubChem BioAssay)
Compounds with a hit are over-represented: about 1.4% of the library has one in this group of screens.
AID504770: growth inhibitors of E. coli YBA685 in a screen for V. cholerae RctB (chromosome II replication) inhibitors; AID 504770; 0.27% of 130,000 active; z-score (test concentration not listed); E. coli YBA685 rctB-dependent plasmid, OD600 growth, 3 h; active compounds read low; in the data active = z-score below about -2, passing the limit was not always enough
Mtb MenB inh: Mtb MenB enzyme inhibition; P9WNP5; inhibition, % (concentration not given with the values); 0.43% of 100,000 active; MenB enzyme assay, absorbance read-out; in the data active = inhibition above about 21%, passing the limit was not always enough
Target sequence (P9WNP5 whole entry, looked up): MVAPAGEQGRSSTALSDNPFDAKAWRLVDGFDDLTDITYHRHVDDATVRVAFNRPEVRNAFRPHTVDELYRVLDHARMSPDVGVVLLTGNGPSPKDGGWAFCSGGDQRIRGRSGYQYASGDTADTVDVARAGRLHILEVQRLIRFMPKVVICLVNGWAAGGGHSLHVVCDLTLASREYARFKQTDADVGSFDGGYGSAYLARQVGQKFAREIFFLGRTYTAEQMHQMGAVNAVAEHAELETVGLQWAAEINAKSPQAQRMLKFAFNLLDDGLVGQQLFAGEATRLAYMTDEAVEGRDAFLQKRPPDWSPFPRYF
PV pol inh: inhibitors of poliovirus RNA polymerase binding and polymerization | P03300 | poliovirus polymerase elongation, fluorescence polarization; active compounds read low | % elongation, % (compound at 16.7 µg/mL) | 0.66% of 150,000 active | AID 588519; in the data active = % elongation below about 90%
MbtI inh: blocks the Mycobacterium tuberculosis siderophore enzyme MbtI. P9WFX0. purified MbtI enzyme, fluorescence intensity read-out. inhibition, % (no concentration beside the values). 0.89% of 100,000 active. AID 493033; in the data active = inhibition mostly above about 56%, no sharp cut-off; inactive = mostly below about 77%
Active calls of the source: *; i = inactive; nt = no result given.

SMILES	AID504770	Mtb MenB inh	PV pol inh	MbtI inh
N#CCn1c(C[S+]=C=N)nc2ccccc2c1=O	0.6	-40	100	84*
Oc1cccc(-c2nc(-c3ccccc3)c3ccccn23)c1	1.2	nt	89*	5
Cc1n[nH]c(=S)n1CC1CCCO1 (stereo unspecified)	-0.1	-16	103	-6
O=C(O)c1coc(=O)c(Br)c1	-4.7*	nt	nt	-12
CCN(CC)c1ccc(C=C2C(=O)OC(c3ccccc3)OC2=O)cc1 (stereo unspecified)	-0.7	-8	115	nt
COC(=O)c1c(-c2cccs2)csc1NC(=O)c1ccc(C(C)C)cc1	nt	nt	67*	nt
O=C(O)C1CSC(c2ccncc2)=N1 (stereo unspecified)	0.85	90*	101	17
Cc1cc(Cl)ccc1OCC(=O)Nc1sc2c(c1C#N)CCC2	0.25	-1	80*	nt
COc1ccc(/C=N/n2cnnc2)cc1	0.5	-2	103	11
COc1ccc2occ(C(O)c3ccccc3)c2c1 (stereo unspecified)	-0.35	-50	103	-9
Cc1ccc(C)c2[nH]c(=O)c(C3NC(=O)c4ccccc4N3)cc12 (stereo unspecified)	-0.15	42*	101	-29
CN1C(=O)NC(=O)/C(=C\C=C\c2ccccc2)C1=O	-0.35	-40	102	84*
Cc1ccc(NC(=O)CN2C(=O)C(c3ccc(C(C)(C)C)cc3)=NC2(C)C)cc1	nt	nt	32*	nt
CCn1cc(C(=O)NN)c(=O)c2cc(F)c(N3CCCC3)cc21	-0.75	0	102	-10
Cc1cccc(NC(=O)CN(CC2CCCO2)C(=O)c2cc(-c3ccco3)nc3ccccc23)c1C (stereo unspecified)	-0.8	-7	1.0*	103
NC1=NN=C(c2ccc3c(c2)OCCO3)CS1	1.1	15	98	16
NC(=O)c1sc(=S)n(-c2ccccc2)c1N	0.15	-17	91	nt
O=C(c1cc(-c2ccccc2)n[nH]1)N1CCN(c2cccc(C(F)(F)F)c2)CC1	0.05	-12	101	7
S=c1[nH]nc(-c2ccncc2)o1	-0.45	nt	nt	97*
N#Cc1ccccc1NC(=O)CSc1ncnc2ccccc12	-0.5	-42	104	-2
CC(=O)c1cccc(NC(=O)c2oc3c(c2C)-c2nn(Cc4ccc(Cl)cc4)cc2CC3)c1	nt	nt	93	nt
N/C(=N\NS(=O)(=O)c1ccccc1)c1ccccn1	1.1	-13	104	7
O=C(c1noc2c1CCCC2)N1CCCC1	0.4	nt	nt	nt
CN(C)[C@@H]1C(=O)C(C(N)=O)=C(O)[C@@]2(O)C(=O)C3=C(O)c4c(O)ccc(Cl)c4[C@@](C)(O)[C@H]3C[C@@H]12	-3.6*	0	100	i
Clc1ss/c(=N\c2ccccn2)c1Cl	0.3	-19	87*	nt
SMILES	AID504770	Mtb MenB inh	PV pol inh	MbtI inh
CC(=O)Nc1nc(-c2ccc3c(c2)OCCO3)cs1	0.4	nt	nt	nt
Cc1c(-c2ccccc2)cc2ccccn12	-0.2	nt	104	i
COc1ccc(CC(=O)N2CCC3(CC2)Nc2ccccc2S(=O)(=O)N3)cc1	-0.3	-4	102	-16
COc1ccccc1C(=O)COC(=O)Cn1nnc2ccccc21	-0.7	-3	104	-6
N#Cc1ccc(-c2cccnc2)n(CC(=O)N2CCOCC2)c1=O	1.1	42*	101	27
CC(Sc1nnc2c(Cl)cc(Cl)cn12)C(=O)NCc1ccco1 (stereo unspecified)	-0.05	6	101	8
Cc1cc(=O)oc2c(/C=N/c3ccccn3)c(O)ccc12	0.1	-23	88*	32
C=CCn1c(=S)[nH]c2cc(C(=O)O)ccc2c1=O	-0.3	0	104	14
Cc1ccc(C2=NNC(c3cccs3)S2)cc1 (stereo unspecified)	0.9	-3	72*	nt
O=C(CN1C(=O)/C(=C\c2ccc(F)cc2)Oc2ccccc21)N1CCCC1	2.3	-4	102	81
c1ccc(OCc2nnc3n2N=C(c2ccccc2)CS3)cc1	-0.3	-41	93	84*
Cc1[nH]c(=S)n(CC2CCCO2)c1C (stereo unspecified)	1.4	12	95	95*
CC(C)NC(=S)N/N=C/c1cccc(O)c1	-0.35	-7	104	16
CCn1cc(C(=O)O)c(=O)c2cc(F)c(N3CCN(C(=S)Nc4ccc5c(c4)OCO5)CC3)cc21	-3*	-8	99	-11
O=C(Cn1cc(SCc2ccc(C(F)(F)F)cc2)c2ccccc21)N1CCCCCC1	nt	nt	115	nt
CC(C)CCN1NC2(CCCCC2)NC1=S	-0.2	1	101	nt
Cc1csc(=O)n1CCC(=O)OCN1C(=O)c2ccccc2C1=O	-0.05	-25	101	12
CC(C)(C)c1cc(SCCC#N)cc(C(C)(C)C)c1O	-2.2*	-13	105	-2
O=C1c2ccccc2C(=O)N1SSN1C(=O)c2ccccc2C1=O	0.25	-1	85*	47
CCC(C)N1C(=O)/C(=C\c2cnn(-c3ccccc3)c2)C(=O)NC1=S (stereo unspecified)	-1.1	-30	99	80*
